# BaF3 tox = parental Ba/F3 viability inhibition as JAK2V617F counter-screen. CellTiter-Glo ATP luminescence. 1.1% of 220,000 active. inhibition, % at 5.6 µM;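 active = inhibition above a per-campaign cutoff, the mean inhibition of all tested compounds plus 3 SD, cut at about 27% in these data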;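 also: 0% = DMSO wells and 100% = JAK Inhibitor I control wells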
# KLF5 inhibitor = kruppel-like factor 5 inhibition | DLD-1 KLF5 promoter-luciferase reporter, luminescence | inhibition, % at 5 µM | 0.23% of 290,000 active;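 active = inhibition above a per-plate limit of that plate's mean compound inhibition plus 3 SD, cut at about 60% in these data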;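 also: 0% = DMSO wells and 100% = LY294002 at 200 µM; higher means less KLF5 promoter-driven luciferase light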
# aSyn 5UTR inh = MLPCN primary screen, SNCA 5' untranslated region; alpha-synuclein 5'UTR reporter, inhibitor activity; inhibition, % (tested at 7.5 µM); 0.82% of 300,000 active; AID 1813; in the data active = inhibition above about 60%; inconclusive = no clear call, values can overlap the other calls;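 also: H4 neuroglioblastoma cells stably carrying SNCA 5'UTR luciferase fusion; 0% = DMSO wells and 100% = positive control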
# IEC-6 tox = kills IEC-6 intestinal cells in KLF5 counter-screen; 0.78% of 290,000 active; inhibition, % at 5 µM; IEC-6 cytotoxicity, luminescence viability; AID 1825; in the data active = inhibition above about 22%;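 also: 0% = plate median of test compound wells and 100% = cytotoxic reference compound wells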
# Ba/F3 V617F tox = reduce viability of Ba/F3 cells dependent on JAK2V617F; inhibition, % at 5.6 µM; AID 1446; Ba/F3 EpoR-JAK2V617F viability, ATP luminescence; 1.1% of 220,000 active;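 active = inhibition above the campaign mean plus 3 SD over all tested compounds, cut at about 24% in these data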;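 also: cytokine-independent growth of Ba/F3 cells driven by EpoR plus mutant JAK2; 0% = DMSO-treated cells and 100% = JAK inhibitor I control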
# APP transl inh = APP translation inhibition | AID 1285 | inhibition, % at 2 µM | 0.82% of 190,000 active | SH-SY5Y APP 5'UTR-luciferase reporter, luminescence;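 active = inhibition above a set limit, derived from the sample mean plus 3 SD, cut at about 45% in these data; inconclusive = one replicate passes the limit while the other fails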
# * hit, by the source's call; u = inconclusive; x = no result shown. Most compounds without a hit are left out; they make up all but 2.2% or so of the library.
SMILES,BaF3 tox,KLF5 inhibitor,aSyn 5UTR inh,IEC-6 tox,Ba/F3 V617F tox,APP transl inh
O=C(N[C@@H](Cc1c[nH]c2ccccc12)C(=O)O)C1CCN(S(=O)(=O)c2cccs2)CC1,x,-7,-5,-4,x,x
Cc1ccc(S(=O)(=O)N2CCN(C(=O)COC(=O)c3ccc(O)cc3)CC2)c(C)c1,x,x,0,x,x,x
Fc1ccccc1Cn1c2[n+](c3ccc(C(F)(F)F)cc31)CCCCC2,33*,-20,0,1,15,-20
O=[N+]([O-])c1ccc(N2CCN(C(=S)Nc3cccc(F)c3)CC2)cc1,32*,-6,20,4,28*,-1
CCCS(=O)(=O)c1ncc(Cl)c(C(=O)Nc2ccc(S(=O)(=O)Nc3ncccn3)cc2)n1,x,-26,16,-5,x,x
Cc1onc(-c2ccccc2)c1C(=O)NC(=S)NNC(=O)c1ccc(O)cc1O,72*,56,64*,-5,98*,27
CCOC(=O)c1[nH]cnc1N=Nc1c(O)ccc2ccccc12,6,-39,91*,-5,0,52*
Cc1nc2sc(-c3ccccc3)cc2c(=O)n1N,4,6,75*,7,4,x
CCC(Oc1ccccc1)C(=O)Nc1cc(C)on1 (configuration not stated),-3,1,6,1,-1,5
Cc1cc(C)c2[nH]c(=O)c(CN(CC3CCCO3)C(=S)Nc3ccccc3)cc2c1 (configuration not stated),5,-4,8,-4,2,x
CCSc1nnc([C@H](Cc2ccccc2)NC(=O)OC(C)(C)C)o1,6,-2,-8,-3,0,14
COc1ccc(C2=NN(C(=O)CSc3nnc(C)n3C)C(c3ccco3)C2)cc1 (configuration not stated),6,-3,-14,-3,0,-21
Cc1ccc(NC(=O)Cn2cnc([N+](=O)[O-])c2)cc1C,x,11,10,-1,x,x
CC(C)COc1ccc(-c2nnc(-c3ccco3)o2)cc1,2,-163,86*,-8,-3,-187
Cc1cc(-c2ccccc2)cc(-c2ccccc2)[n+]1C,68*,-6,x,4,73*,-4
Fc1ccc(NC(=S)N2CCOCC2)c(F)c1,x,-11,12,-1,x,x
O=C1CCC2S/C(=C/Nc3ccc(C(F)(F)F)cc3)C(=O)N12 (configuration not stated),7,40,99*,7,-2,72*
CC(C)C(=O)N1CCN(c2ccc(NC(=O)c3ccc([N+](=O)[O-])o3)cc2Cl)CC1,-9,-14,x,6,10,96*
CCOC(=O)c1c(-c2ccccc2)oc2cc(CN(C)C)c(O)c(CN(C)C)c12,2,-17,56,4,-1,53*
O=c1cc(-c2c(F)c(F)c(F)c(F)c2F)oc2ccccc12,9,-16,-39,-2,0,13
CC(=O)c1ccc(N2CCN(S(=O)(=O)c3ccc(-c4cnc(C5CC5)o4)cc3)CC2)cc1,x,-29,-29,-20,x,x
N#Cc1ccc(C(=O)OCC(=O)N2CCOCC2)cc1,x,-30,1,2,x,x
CCOc1ccc(Nc2nc3cc(S(=O)(=O)N(CC)CC)ccc3o2)cc1,0,-4,78*,8,3,12
CCn1c(O)c(N=NC(=O)CNC(=O)c2ccccc2F)c2ccccc21,x,8,-12,-2,x,x
COc1ccc(S(=O)(=O)N(C)CC(=O)NCCN2CCOCC2)cc1Cl,x,-37,-9,-1,x,x
SMILES,BaF3 tox,KLF5 inhibitor,aSyn 5UTR inh,IEC-6 tox,Ba/F3 V617F tox,APP transl inh
Cc1ccc(C)c(NC(=S)NCc2ccc3[nH]c4c(c3c2)CCCC4)c1,8,-2,14,0,1,47*
O=C(NNc1c2ccccc2nc2ccccc12)c1ccc(O)cc1,65*,-6,-14,4,49*,6
Oc1ccc(N=Nc2c(O)ccc3ccccc23)cc1,42*,-49,-98,12,20,-22
CCOc1cccc(/C=N/Nc2ccc(S(=O)(=O)N(CC)CC)cn2)c1O,2,18,88*,4,-3,83*
COC(CNC(=O)c1ccc2c(c1)ncn2-c1cccc(C)c1)OC,x,-15,-10,1,x,x
NNc1ccc2c(C(F)(F)F)cc(C(F)(F)F)nc2n1,0,2,-10,4,1,-7
COC(=O)C1=C(C)NC(C)=C(C(=O)OC)C1c1ccccc1OCc1c(C)no[n+]1[O-],35*,-14,x,15,32*,-9
CCOC(=O)C1CCCCN1C(=O)CCc1c(C)nc2cc(-c3ccccc3)nn2c1C (configuration not stated),3,-13,76*,-3,-1,52*
